Several values for one entry are separate records, joined by “and”; a condition that tells them apart may be missing. Equal entries are not always repeated. This is part of a sample that, as a whole, favours compounds with a hit. Of some 83,000 tested, about 20% had one in any assay.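 Results are percent growth after 48 hours of single-concentration exposure. 100 means growth as in untreated cells, lower positive values show inhibition; negative values down to -100 show cell death.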 Activity calls are given as the source filed them. The calls were made as follows: active = growth percent below 10; inactive = the rest.

This passage reports growth results from PubChem BioAssay (NCI).

The test has as its system MDA-MB-468 breast. Nature of the test: NCI-60 one-dose screen, 48 h (100 = growth as untreated, 0 = no growth, -100 = all killed). The note with it: 10 µM unless noted.
Consider `c1ccc([As]=[As]c2ccccc2)cc1` (stereo unspecified), for which the growth was -55.7% (active).
For `S=P(N1CCCCCC1)(N1CC1)N1CC1`, the growth was 105% (inactive).
Consider `O=C(Nc1ccc([As]=[As]c2ccc(NC(=O)c3ccccc3)cc2)cc1)c1ccccc1` (stereo unspecified), for which the growth is -74.8% (active).
The figure for `COC(C)(C)CCC[C@H](C)C/C=C/C(C)=C/C(=O)OC(C)C` is 86.7% (inactive); for `O=NN1CCCc2cccc(O)c21` it is 67.7% (inactive).
With `C[C@]12CC[C@@H](OC(=O)N(CCCl)N=O)C[C@@H]1CC[C@@H]1[C@@H]2CC[C@]2(C)C(=O)CC[C@@H]12`, the growth is -31.4% (active).
With `O=C(CC1(O)C(=O)N(Cc2ccccc2)c2ccc(F)cc21)c1ccc(C(=O)NCC2CCC3(CC2)OOC2(CCCCC2)OO3)cc1` (stereo unspecified), the growth is -41.8% (active).
In the case of `CC1(C)N=C(N)N=C(N)N1c1cccc(C(=O)Nc2cccc(S(=O)(=O)F)c2)c1`, the growth is 94.6% (inactive).
For `COc1ccccc1N1CCN(CCc2c[nH]c3cc4c(cc23)OCO4)CC1`, the growth was 90% (inactive).
As to `COC[CH2][Hg][C]#[C][Hg][CH2]COC`, the growth is 110% (inactive).
As for `COc1ccc(S(=O)(=O)Nc2c(/C=C\c3cc(OC)c(OC)c(OC)c3)ccc(OC)c2O)cc1OC`, the growth is 14.1% (inactive).
For the molecule `CC(=O)O[C@@H]1C[C@H]2O[C@@H]3C=C(C)CC[C@]3(C)[C@]1(C)[C@]21CO1`, the growth was 39.3% (inactive).
In the case of `CCOC(=O)C1(c2ccccc2)CCN(CC(=O)c2ccc(NC(C)=O)cc2)CC1` it was 110% (inactive); in that of `O=[N+]([O-])c1cc(I)cc([N+](=O)[O-])c1`, 88.2% (inactive); in that of `CC/C(=C/c1ccc(OC)cc1)[N+](=O)[O-]`, -56.6% (active).
For the molecule `CCN1C(=O)CC(=O)N(CC)C1=S`, the growth is 93.1% (inactive).
The figure for `CC(C)C1c2ccc(O)cc2Oc2nc(N)c(C#N)c(N)c21` (stereo unspecified) is 90% (inactive); for `O=C(O)C(Cl)(Cl)C(F)(F)F` it is 106% (inactive).
Take `CC[C@H](C)[C@H](NC(=O)[C@H]1CCCCN1C)C(=O)N(C)[C@H](C[C@@H](OC(C)=O)c1nc(C(=O)N[C@@H](Cc2ccccc2)C[C@H](C)C(=O)OC)cs1)C(C)C`: the growth is -7.99% (active).
Take `COC1OC(CO)C(O)C(O)[CH]1[Hg][O]C(C)=O` (stereo unspecified): the growth is 72.2% (inactive).
Regarding `CCOC(=O)[C@@H](C)C[C@H](Cc1ccccc1)NC(=O)c1csc([C@@H](C[C@H](C(C)C)N(C)C(=O)[C@@H](NC(=O)[C@H]2CCCCN2C)C(C)(C)CC)OC(C)=O)n1`, the growth is 19.5% (inactive).
As for `Nc1c(Cl)c(Cl)nc(C(=O)O)c1Cl`, the growth was 107% (inactive).
The figure for `CC1=C2[C@H]3OC(=O)[C@@H](C)[C@@H]3CC[C@@]2(C)C=CC1=O` is 93.4% (inactive); for `C/C=C/CC(C)C(O)[C@H](NC(=O)[C@@H]1CCCN1C(=O)C(C)(C)NC(=O)CCCCCCCCC)C(=O)N[C@@](C)(CC)C(=O)N[C@@H](CCC(N)=O)C(=O)N[C@H](CCC(N)=O)C(=O)NC(C)(C)C(=O)N[C@@](C)(CC)C(=O)N[C@@H](CCC(N)=O)C(=O)N[C@H](CC(C)C)C(=O)N[C@H](CO)CC(C)C` (stereo partly specified) it is 99.2% (inactive) and -78.2% (active); for `[Cl][Hg][c]1cc[c]([Hg][Cl])o1` it is -0.231% (active).
Take `CCC1CCC(=O)O1` (stereo unspecified): the growth was 99.3% (inactive) and 109% (inactive).
In the case of `CC/C(=C/c1ccc(OC)cc1OC)[N+](=O)[O-]` it was -6.94% (active); in that of `ClCCN(CCCl)c1nc(Cl)c(C2CC(c3ccccc3)=NN2c2ccccc2)s1` (stereo unspecified), 75.4% (inactive); in that of `Cn1cc(C=O)c2nccnc21`, 98.1% (inactive).
In the case of `C#CC1(O)CCC2(C)C(CCC3C4CCC(=O)C4(C)CCC32)C1` (stereo unspecified) it was 86.3% (inactive).
With `C[C@]12C[C@H](c3ccoc3)OC(=O)[C@H]1CC[C@@]1(C)[C@@H]2[C@H]2C=C[C@]1(O)C(=O)O2`, the growth is 105% (inactive).
With `NC(=O)Oc1cc(OC(N)=O)cc(N(CCCl)CCCl)c1`, the growth was 29.9% (inactive).
On to `N#CC1(c2ccccc2)CCN(Cc2ccccc2)CC1`, for which the growth is 90.2% (inactive).
With `O=C(NC(Cl)=C(Cl)Cl)P(=O)(c1ccccc1)c1ccccc1`, the growth was 101% (inactive).
`C(=NC1CCCCC1)=NC1CCCCC1`: the growth is 103% (inactive) and -21.2% (active).
The figure for `CC1(C)[C@H](O)[C@H](F)C[C@@]2(C)Oc3ccc(C(=O)Nc4ccc5c(c4)NC(=O)C54CCN(CCCCC#N)CC4)cc3C[C@H]12` is 7.2% (active).
